What is called AC50 is the concentration at which the activity in the assay is half-maximal.

“And” between values parts separate entries of the source, which are not always exact repeats. Identical values can stand only once. About 5,800 (36%) of roughly 16,000 compounds were called active. Not shown: some 23% with an inconclusive outcome. Calls come from the whole dose curve; as a rule, active = well fitted curve in the direction sought with a large enough effect; inconclusive = small, poorly fitted or top-dose-only effect, or effect the other way; inactive = no such curve, though single readings can be large or run the other way. The list shows a part of the results. A structure can be active in one record and inactive in another.
% is set by controls: 0 for no effect and ±100 for the full control effect.

The target in this assay is Cytochrome P450 2C19 (Homo sapiens) (UniProt P33261). The assay is described as follows: Cytochrome panel assay with activity outcomes. As to conditions: recombinant CYP, pro-luciferin dealkylation, luminescence, p450-cyp2c19; series mostly up to 57.1 µM.
Sequence of Cytochrome P450 2C19 (Homo sapiens) (P33261 whole entry, looked up): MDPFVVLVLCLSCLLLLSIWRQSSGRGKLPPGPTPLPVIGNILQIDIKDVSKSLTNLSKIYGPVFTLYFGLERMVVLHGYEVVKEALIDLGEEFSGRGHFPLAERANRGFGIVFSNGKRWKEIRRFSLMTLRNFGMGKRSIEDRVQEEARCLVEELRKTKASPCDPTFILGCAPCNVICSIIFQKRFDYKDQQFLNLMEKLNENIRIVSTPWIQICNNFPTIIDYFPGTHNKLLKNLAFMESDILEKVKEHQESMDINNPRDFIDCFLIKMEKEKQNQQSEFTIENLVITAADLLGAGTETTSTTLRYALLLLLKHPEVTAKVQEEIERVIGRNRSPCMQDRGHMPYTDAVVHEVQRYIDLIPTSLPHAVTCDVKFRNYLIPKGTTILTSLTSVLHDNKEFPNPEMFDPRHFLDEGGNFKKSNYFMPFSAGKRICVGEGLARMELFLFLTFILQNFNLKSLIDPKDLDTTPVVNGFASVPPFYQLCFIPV
For `COc1ccc(NC(=O)N2CC[C@@]3(CCCN(C(=O)c4c(C)noc4C)C3)C2)cc1`, the AC50 entry is “inactive”. Turning to `COc1ccc(N2CCN(CCNC(=O)c3c(C)cc(=O)oc3C)CC2)cc1`, the AC50 entry is “inactive”.

As to `COC(=O)[C@@H]1CC[C@H](C)[C@@H](c2ccc(C)cc2)N1C(=O)c1ccc(/C=N\O[C@@H](C)CN2CCCc3nc(C)c(C)cc32)cc1`, the activity, negative = inhibition is 24.5% [at 11.4 µM] (inactive). With `Cc1nc2cnc(Nc3ccccc3)nc2n(CCc2ccccc2)c1=O`, the AC50 entry was “inactive”. `CC(C)NC[C@H](O)c1ccc2ccccc2c1`: the AC50 result was “inactive”. As to `C[C@@]12C(=O)OC(=O)[C@]1(C)[C@H]1CC[C@@H]2O1`, the AC50 entry was “inactive”. As to `CCCN1C[C@@H](CSC)C[C@H]2c3cccc4[nH]cc(c34)C[C@@H]21`, the AC50 result is “inactive”. For the molecule `COc1cnc(-c2ccccc2)nc1Oc1cccc(C)c1`, the half-maximal activity concentration (AC50) was 7.94 µM (active). Turning to `COc1ccc(OC)c(Nc2nc(-c3sc(NC(=O)c4ccccc4)nc3C)cs2)c1`, the AC50 is 6.31 µM (active). As to `CCOC(=O)c1nnn(-c2nc(OC)nc(N3CCCCC3)n2)c1-c1ccccc1`, the AC50 was 7.94 µM (active). In the case of `COc1cc2nc(N(C)CCCNC(=O)[C@@H]3CCCO3)nc(N)c2cc1OC`, the activity, negative = inhibition was -17.6% [at 25.6 µM] (inactive). For the molecule `Cc1cccc(-c2nc(CN3CCCC(C(=O)NC4CCCCC4)C3)c(C)o2)c1` (stereo not drawn), the concentration at half-maximal activity (AC50) is 22.4 µM (active). `O=C(Cc1ccc(Br)cc1)Nc1ccccc1Sc1ccccc1`: the AC50 is 0.178 µM (active). With `Cc1cnc(CNc2ncnc3ccc(-c4ccoc4)cc23)cn1`, the AC50 entry was “inactive”. In the case of `O=C(OCn1ncc(Cl)c(Cl)c1=O)c1cccc(C(F)(F)F)c1`, the AC50 was 2.24 µM (active).

With `Fc1ccc(NC(=S)NCCc2ccccc2)c(F)c1F`, the AC50 is 0.355 µM (active). Take `CCOC(=O)c1c(NC(=O)c2c(C)noc2C)sc2c1CCCCC2`: the AC50 result is “inactive”. The same measure, in the same setting: for `CN(C)c1ncc2ncc(=O)n(C)c2n1` the value was “inactive”; for `C/C(=N\NC(=O)c1cccc(Cl)c1)c1cccc(NC(=O)C(C)C)c1`, “inactive”. On to `O=C(Cc1ccccc1)N/N=C\c1ccc(Br)o1`, for which the half-maximal activity concentration (AC50) is 10 µM (active).

For the molecule `O=C(CSc1nnc2sc3ccccc3n12)NCc1ccco1`, the AC50 was 10 µM (active). Turning to `Cn1ncc2c(Nc3cccc(C(=O)O)c3)ncnc21`, the AC50 entry was “inactive”. As to `COc1ccc(OC)c(NC(=O)Cn2cccc2)c1`, the AC50 is 6.31 µM (active).

Regarding `O=C(O)c1cc([N+](=O)[O-])ccc1NCCCc1ccccc1`, the AC50 entry was “inactive”. On to `CCCc1cc(C(=O)Cc2nc3ccccc3s2)c(O)cc1O`, for which the AC50 is 0.126 µM (active). Regarding `CN(C)CCO[C@](C)(c1ccccc1)c1ccccn1`, the AC50 result was “inactive”.

Consider `CNc1nc(-c2ccoc2)nc2ccccc12`, for which the AC50 entry is “inactive”. `COc1cccc(-n2ccnc2SCC(=O)Nc2nccs2)c1`: the AC50 is 8.91 µM (active). With `COc1ccc(-c2noc(CCCC(=O)NCCc3ccccc3)n2)cc1OC`, the AC50 was 7.08 µM (active). Regarding `Cc1nn(C)c(Cl)c1NC(=O)OCc1ccc(Cl)cc1Cl`, the AC50 was 2.24 µM (active). For `O=C(CN1C(=O)C2C3C=CC(C3)C2C1=O)Nc1ccc2c(c1)OCCO2` (stereo not drawn), the AC50 result was “inactive”. Consider `C=CCOc1cccc(/C=N/NC(=O)C(=O)NCc2ccco2)c1`, for which the AC50 entry is “inactive”. Take `O=C1CC(NCCC2=CCCCC2)C(=O)N1c1cccc(Cl)c1Cl` (stereo not drawn): the AC50 is 4.47 µM (active).

In the case of `COc1cc(CNn2nnnc2N)ccc1OCc1c(Cl)cccc1Cl`, the concentration at half-maximal activity (AC50) was 2.51 µM (active). In the case of `CCOc1ccc(CC(=O)Nc2sc(Cc3ccccc3)c(C)c2C(N)=O)cc1OCC`, the AC50 is 4.47 µM (active).

Turning to `C[C@H](NC[C@H](O)CP(=O)(O)CC1CCCCC1)c1ccc(Cl)c(Cl)c1`, the AC50 result was “inactive”. The same measure, in the same setting: for `CN1C(C(=O)Nc2ccccn2)=C(O)c2ccccc2S1(=O)=O` the value was “inactive and 6.31 µM (active)”; for `CCCCn1nc2cc(C(=O)NCc3ccc(C(F)(F)F)cc3C(F)(F)F)ccc2c1OCC`, 12.6 µM (active). Same read-out and setting: under `CCOC(=O)c1nc2sc(C)c(C)c2c(=O)[nH]1` stands 10 µM (active); under `c1ccc(-c2noc(CSc3nnnn3C3CCCCC3)n2)cc1`, 1.26 µM (active); under `COC(=O)CNC(=O)CCCCC(=O)NCC(=O)OC`, “inactive”.

With `O=S(=O)(c1cccc2c(Cl)cccc12)N1CCCNCC1`, the AC50 result is “inactive”. The same measure, in the same setting: under `CN1CCN(c2ncncc2-c2ccc(N(C)C)cc2)CC1` stands 10 µM (active); under `O=C(Oc1ccccc1)N1CCC2(CC1)CN(c1ccncc1)C2`, 7.94 µM (active). For the molecule `CC(=O)Nc1ccc(-c2cc(C(=O)O)c3cc4ccccc4cc3n2)cc1`, the activity, negative = inhibition was 9.44% [at 11.4 µM] (inactive). Regarding `CN(C)c1ncc2nc(-c3cccs3)c(=O)n(CCc3ccccc3)c2n1`, the AC50 entry is “inactive”. Consider `O=[N+]([O-])c1cc(C(F)(F)F)ccc1NCCCCNS(=O)(=O)c1ccc2ccccc2c1`, for which the half-maximal activity concentration (AC50) was 1.78 µM (active). On the same count and under the same terms, under `CSc1nc(Oc2ccc(=O)[nH]n2)nc(N(C)C)n1` stands “inactive”; under `Cc1c(-c2ccc(O)cc2)nn(-c2ccc(O)cc2)c1-c1ccc(OCCN2CCCCC2)cc1`, “inactive”; under `Nc1nc(NCCc2ccc(O)cc2)nc2nc(-c3ccco3)nn12`, “inactive”. For the molecule `O=C(O)c1cc2cc(Cc3cccnc3)ccc2o1`, the AC50 result was “inactive”. The same measure, in the same setting: for `CN(Cc1ccccc1)c1nc(-c2ccc([N+](=O)[O-])cc2)nc2ccccc12` the value was “inactive”; for `NCCCCNS(=O)(=O)c1cccc2c(Cl)cccc12`, 0.1 µM (active).

`O=C(Oc1ccccc1)N1CCC[C@@]2(CCN(c3ccncc3)C2)C1`: the AC50 was 5.01 µM (active). For `CCn1c2ccccc2c2cc(N=C3SC(CC(=O)Nc4ccccc4OC)C(=O)N3C)ccc21` (stereo not drawn), the concentration at half-maximal activity (AC50) was 1.41 µM (active). With `C=CC[C@@H]1C=C[C@H](ON=C(C)C)[C@H](CO)O1`, the activity, negative = inhibition is -4.34% [at 11.4 µM] (inactive).

With `c1ccc(CNc2nc(-c3ccc4c(c3)OCO4)nc3ccccc23)cc1`, the AC50 is 10 µM (active).

With `O=C(O)c1nn(-c2ccccc2)ccc1=O`, the AC50 entry was “inactive”. On the same count and under the same terms, for `Nc1nc(Nc2ccccc2)nc2c1ncn2[C@@H]1O[C@@H](CO)[C@H](O)[C@@H]1O` the value was “inactive”; for `Cn1c(-c2ccc(F)cc2)cnc1NCc1ccc(F)cc1`, 2.51 µM (active).

For `CC12CC[C@@H]3c4ccc(OP(=O)(O)O)cc4CCC3C1CCC2=O` (stereo partly drawn), the activity, negative = inhibition is -12.5% [at 11.4 µM] (inactive).

For the molecule `CN1[C@@H](CC(=O)c2ccccc2)CCC[C@@H]1C[C@@H](O)c1ccccc1`, the AC50 entry is “inactive”. As for `Cc1nc2cnc(N3CCN(C)CC3)nc2n(Cc2cccs2)c1=O`, the AC50 entry was “inactive”. `COc1cc(/C=C/C(=O)Nc2cc(C(F)(F)F)ccc2Cl)cc(OC)c1OC`: the AC50 is 20 µM (active). Same read-out and setting: for `COc1ccccc1CNCCCCCCNCCCCCCCCNCCCCCCNCc1ccccc1OC` the value was “inactive”. In the case of `CCc1ccccc1NC(=O)CSc1nc(-c2ccccc2)nn1C(=O)c1cccc([N+](=O)[O-])c1`, the AC50 is 0.398 µM (active). Still for that read-out and setting: for `Cc1cccc(CN(C)CCc2ccccn2)c1` the value was 15.8 µM (active); for `CS(=O)(=O)N1CCC2(CC1)CN(C(c1ccccc1)c1ccccc1)C2`, “inactive”; for `COc1ccc(C2CC(=O)CC(=O)C2n2cncn2)cc1` (stereo not drawn), “inactive”. On to `CCCCN1C(=O)C(NC(=O)C2CC2)(C(F)(F)F)C2=C1CC(C)(C)CC2=O` (stereo not drawn), for which the AC50 was 20 µM (active). The same measure, in the same setting: for `CN1CCN(c2ncc3nc(-c4cc(F)cc(F)c4)c(=O)n(CCc4ccccc4)c3n2)CC1` the value was “inactive”; for `CCNc1ncc2nc(CCc3ccccc3)c(=O)n(CCC#N)c2n1`, 15.8 µM (active); for `Cc1cccc[n+]1CC(=O)Nc1ccc([N+](=O)[O-])cc1Cl`, 3.16 µM (active).

On to `CCCCOC(=O)CSc1nnc(-c2cc(OC)c(OC)c(OC)c2)o1`, for which the AC50 is 15.8 µM (active). For the molecule `FC(F)(F)c1ccccc1-c1cc(NCc2cccnc2)ncn1`, the AC50 was 10 µM (active). Regarding `CO/N=C(\C(=O)N[C@@H]1C(=O)N2C(C(=O)O)=C(COC(N)=O)CS[C@@H]12)c1ccco1`, the activity, negative = inhibition is 3.25% [at 25.6 µM] (inactive).

Take `Nc1nc2c(ncn2[C@@H]2C=C[C@@H](CO)C2)c(=O)[nH]1`: the activity, negative = inhibition was -3.48% [at 11.4 µM] (inactive). As to `C[C@H](N)C(=O)OC(C)(C)Cc1ccc(Cl)cc1`, the AC50 was 3.98 µM (active). As to `COC(=O)N1CCC2(CCN(C(=O)Nc3ccc(OC)cc3)CC2)CC1`, the AC50 result is “inactive”. With `Clc1ccc(CSc2nnc(-c3cccnc3)o2)cc1`, the AC50 was 3.55 µM (active). Take `O=C(NCC1COc2ccccc2O1)C1CCN(S(=O)(=O)c2cccc3nsnc23)CC1` (stereo not drawn): the AC50 is 14.1 µM (active). Consider `COC(=O)C(Cc1ccc(OC(=O)c2ccc(C(F)(F)F)cc2)cc1)N1Cc2ccccc2C1=O` (stereo not drawn), for which the AC50 is 14.1 µM (active). Same read-out and setting: for `CC(C)(C)c1nc(SCC(=O)Nc2ccc(N3CCOCC3)cc2)c2ccccc2n1` the value was 10 µM (active); for `COC(=O)[C@@]1(Cc2ccc(OC)cc2)[C@H]2c3cc(C(=O)N4CCCC4)n(Cc4ccc(Cl)c(C(F)(F)F)c4)c3C[C@H]2CN1C(=O)c1ccccc1`, “inactive”. For the molecule `O=C(NC[C@@H](O)CO)c1c(I)c(C(=O)NC[C@@H](O)CO)c(I)c(N(CCO)C(=O)CO)c1I`, the activity, negative = inhibition was 8% [at 25.6 µM] (inactive).

As to `CCN1CCN(C(=S)c2ccc(Br)cc2)CC1`, the AC50 was 7.94 µM (active).

On to `O=C(O)c1ccc(C(=O)O)c(C(=O)O)c1.[NH-][C@@H]1CCCC[C@@H]1[NH-].[Pt]`, for which the activity, negative = inhibition is -17.9% [at 11.4 µM] (inactive). `CCOC(=O)c1c(NC(=O)c2c(Br)cnn2C)c(C#N)nn1-c1ccccc1`: the AC50 is 11.2 µM (active). Turning to `COc1ccc(-n2c(=O)c(-c3cc(F)cc(F)c3)nc3cnc(N4CCOCC4)nc32)cc1`, the AC50 result is “inactive”.

Take `Nc1nc2c(c(=O)[nH]1)CN(c1ccc(S(N)(=O)=O)cc1)CN2`: the activity, negative = inhibition is 24.4% [at 11.4 µM] (inactive).

On to `COC(=O)[C@@H]1[C@@H]2C[C@H]3c4[nH]c5cc(OC)ccc5c4CCN3C[C@@H]2C[C@H](OC(=O)c2cc(OC)c(OC)c(OC)c2)[C@H]1OC`, for which the AC50 result is “inactive”. Take `CN(C)C[C@H]1CCC[C@@H](CN(C)C)C1=O`: the activity, negative = inhibition was 19.2% [at 11.4 µM] (inactive).

As to `Nc1ccc(N=Nc2c(S(=O)(=O)O)cc3ccccc3c2S(=O)(=O)O)cc1`, the activity, negative = inhibition is 1.46% [at 11.4 µM] (inactive). Take `COCCn1c(=O)c(-c2cn(C)c3ccccc23)nc2cnc(N3CCNCC3)nc21`: the AC50 result was “inactive”.

In the case of `CCCCc1ccc(-c2csc(/C(C#N)=C/c3ccc(C)o3)n2)cc1`, the AC50 is 5.62 µM (active). For the molecule `CC(C)(C)NCC[C@@H](O)c1cc(C(F)(F)F)nc2c(C(F)(F)F)cccc12`, the activity, negative = inhibition was -11% [at 11.4 µM] (inactive). `CCCS(=O)(=O)N1CCCC(C(=O)NCCN(C)Cc2ccccc2)C1` (stereo not drawn): the AC50 entry is “inactive”. As for `COc1ccc(NC(=O)C2(c3ccc(NC(=O)c4ccc(C)cc4)cc3)CCCC2)cc1`, the AC50 entry is “inactive”.

The values above are taken from PubChem BioAssay AID1851 (National Center for Advancing Translational Sciences (NCATS), 2009).
